Compound activity from PubChem BioAssay.
KLF5 inhibitor – suppresses KLF5 promoter-driven expression | actives 0.23% (n = 290,000) | DLD-1 KLF5 promoter-luciferase reporter, luminescence | inhibition, % at 5 µM;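 active = inhibition above a per-plate limit of that plate's mean compound inhibition plus 3 SD, cut at about 60% in these data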;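 also: higher means less KLF5 promoter-driven luciferase light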
ANO1 block – mouse TMEM16A channel inhibition, primary screen; HEK293 TMEM16A/YFP iodide influx fluorescence, ionomycin; actives 1.2% (n = 310,000); AID 588511; normalized B-score (activity score, 25-100; higher = stronger inhibition) at 10 µM;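 active = ratio plate-corrected score three or more library SD toward inhibition, starting fluorescence score within five deviations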;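 also: score derived from kinetic fluorescence span divided by baseline fluorescence per well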
Target sequence (Q8BHY3 whole entry, looked up): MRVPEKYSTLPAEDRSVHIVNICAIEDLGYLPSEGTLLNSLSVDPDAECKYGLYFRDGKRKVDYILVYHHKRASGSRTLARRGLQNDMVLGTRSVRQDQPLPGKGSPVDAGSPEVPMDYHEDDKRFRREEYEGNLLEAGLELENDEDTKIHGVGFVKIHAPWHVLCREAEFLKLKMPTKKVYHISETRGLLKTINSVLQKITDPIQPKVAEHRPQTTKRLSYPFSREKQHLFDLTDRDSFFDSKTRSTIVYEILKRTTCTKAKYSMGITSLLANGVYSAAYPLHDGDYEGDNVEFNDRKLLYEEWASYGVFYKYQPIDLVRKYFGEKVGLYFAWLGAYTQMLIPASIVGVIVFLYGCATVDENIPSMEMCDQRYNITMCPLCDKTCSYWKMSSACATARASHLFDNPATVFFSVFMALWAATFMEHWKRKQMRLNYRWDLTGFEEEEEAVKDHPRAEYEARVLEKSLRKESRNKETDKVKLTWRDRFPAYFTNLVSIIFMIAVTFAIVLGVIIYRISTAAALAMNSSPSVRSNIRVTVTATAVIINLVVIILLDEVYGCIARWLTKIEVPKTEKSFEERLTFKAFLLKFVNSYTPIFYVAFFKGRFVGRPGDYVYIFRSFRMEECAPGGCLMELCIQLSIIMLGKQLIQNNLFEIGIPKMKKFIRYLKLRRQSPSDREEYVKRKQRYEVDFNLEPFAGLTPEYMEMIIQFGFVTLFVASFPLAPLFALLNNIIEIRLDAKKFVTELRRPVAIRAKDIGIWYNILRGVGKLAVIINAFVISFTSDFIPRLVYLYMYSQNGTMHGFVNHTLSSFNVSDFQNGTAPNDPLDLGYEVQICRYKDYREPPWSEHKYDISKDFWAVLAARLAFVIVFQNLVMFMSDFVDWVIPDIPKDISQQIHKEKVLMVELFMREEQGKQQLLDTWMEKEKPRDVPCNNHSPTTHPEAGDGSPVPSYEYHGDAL
697 NFkB inh – lowers PMA/ionomycin-induced NF-kB signal in 697 B cells; 697 B-cell NF-kB luciferase reporter, 16 h; AID 435022; actives 0.33% (n = 330,000); inhibition, % at 4 µM; in the data active = inhibition above about 35%
Jurkat NFkB inh – inhibitors of the PMA/ionomycin-induced NF-kB reporter in Jurkat cells; inhibition, % at 4 µM; actives 0.53% (n = 330,000); PMA/ionomycin-induced NF-kB luciferase reporter, luminescence; in the data active = inhibition above about 50%
aSyn 5UTR inh – MLPCN primary screen, SNCA 5' untranslated region. actives 0.82% (n = 300,000). alpha-synuclein 5'UTR reporter, inhibitor activity. inhibition, % (tested at 7.5 µM); in the data active = inhibition above about 60%;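 also: H4 neuroglioblastoma cells stably carrying SNCA 5'UTR luciferase fusion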
ANO1 activ – activates or potentiates the mouse TMEM16A chloride channel; actives 0.3% (n = 340,000); HEK293 TMEM16A/YFP-H148Q/I152L, iodide quench fluorescence; active compounds read low; Q8BHY3; B-score at 10 µM;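 active = fluorescence-ratio B-score plate-corrected deviation score at least 3 library SD below zero, with starting fluorescence score within 5 deviations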;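 also: channel opened by trigger with iodide after compound preincubation; score built on the fluorescence ratio of max minus min over baseline; more negative score means more quench and so TMEM16A activation or potentiation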
697 NFkB conf – inhibitors of the PMA/ionomycin-induced NF-kB reporter in 697 B cells, retest; AID 449746; shares compounds with 697 NFkB inh; inhibition, % at 4 µM; 697 B-cell NF-kB luciferase, 16 h; actives 35% (n = 2,000); in the data active = inhibition mostly above about 28%, no sharp cut-off; inactive = mostly below about 22%
Numbers stand for hits; i = inactive; nt = not tested or not shown. This is a sample that favours compounds with a hit; in the whole collection about 2.5% have one here.

SMILES | KLF5 inhibitor | ANO1 block | 697 NFkB inh | Jurkat NFkB inh | aSyn 5UTR inh | ANO1 activ | 697 NFkB conf
CCOc1cc(/C=C2\CCC/C(=C\c3cc(Cl)c(O)c(OCC)c3)C2=O)cc(Cl)c1O | i | i | i | i | i | i | i
COc1ccc(OC)c(CCNC(=O)C(C)n2nc(C)c3c(C)n(-c4ccc(C)cc4)nc3c2=O)c1 (configuration not stated) | i | i | 40 | i | i | i | 87
COc1ccc(OCc2cccc(C(=O)Nc3cc(C)on3)c2)cc1 | i | i | 91 | i | 66 | i | 77
Cc1ccc(S(=O)(=O)N(Cc2cc3ccccc3[nH]c2=O)c2cccc(C)c2)cc1 | i | i | i | i | i | i | nt
COc1ccc2c(C)nc(Nc3nc(C)cc(=O)[nH]3)nc2c1 | i | nt | nt | nt | nt | nt | nt
COc1cc(Br)c(C(=O)c2nccc3cc(OC)c(OC)cc23)cc1OC | i | i | 39 | i | i | i | 30
COc1ccc(NC(=O)CSc2nc3nc(-c4cccs4)cc(C(F)(F)F)c3c(=O)[nH]2)c(OC)c1 | i | i | i | i | i | i | nt
O=C(O)C1CCN(C(=O)COc2ccc3c4c(c(=O)oc3c2)CCCC4)CC1 | i | i | 38 | i | i | i | i
CCN(CC)S(=O)(=O)c1cccc(NC(=O)c2ccc(Sc3nncn3C)c([N+](=O)[O-])c2)c1 | i | i | 37 | i | i | i | i
Cc1nc(N2CCC(C)CC2)c2c(C)c(C(=O)O)sc2n1 | i | i | 35.1 | i | i | i | i
Nc1ccc2c(c1)C(=O)c1cc(Cl)c(Cl)cc1-2 | nt | nt | nt | nt | nt | i | nt
O=C(CCCN1C(=O)/C(=C/c2ccccc2Cl)SC1=S)NNC(=O)c1ccc(Cl)cc1Cl | i | i | 60 | i | 71 | i | 39
Cc1nc([N+](=O)[O-])c(Sc2nc3ccc([N+](=O)[O-])cc3[nH]2)n1Cc1ccccc1 | i | i | 36.2 | i | i | i | 29.7
CCn1c(=O)c2cc(C(=O)N3CCCC3)sc2c2ccccc21 | i | nt | 53 | i | i | nt | 32
Cc1cccc(NC(=O)c2cnc3sccn3c2=O)c1 | i | i | i | i | i | i | nt
COc1ccc(S(=O)(=O)NCC(c2ccc(C)cc2)N2CCN(C)CC2)cc1 (configuration not stated) | nt | i | i | i | i | i | nt
O=C(CCC(=O)c1ccccc1)Nc1ccccc1OC(F)F | i | i | i | i | i | i | nt
NS(=O)(=O)c1ccc(CCNCC(=O)NCc2ccccc2Cl)cc1 | i | i | i | i | i | nt | nt
CC(C)(C)C(=O)NC(=S)Nc1ccc(Cc2ccncc2)cc1 | i | i | i | i | i | i | nt
O=C(COC(=O)CNC(=O)c1ccccc1)NCCNC(=O)COC(=O)CNC(=O)c1ccccc1 | nt | nt | i | i | nt | i | nt
O=C(Nc1ccc2c(c1)CN(Cc1ccccc1O)CC2)C1CCCO1 (configuration not stated) | i | i | i | i | i | i | nt
Cc1cccc(/C=C2\CCC(=C3SCCCS3)C2=O)c1 | i | i | i | i | 85 | i | i
Cc1ccc(S(=O)(=O)N2CCC(=O)N(C(COCc3ccc(Cl)cc3)C(C)C)CC2)cc1 (configuration not stated) | i | i | i | i | i | i | nt
CC1(C)NC(=O)N(CC(=O)O)C1=O | i | i | i | i | i | i | nt
COc1ccccc1C(=O)NC1CCN(C(=O)Nc2ccc(F)cc2)CC1 | i | i | i | i | i | i | nt
SMILES | KLF5 inhibitor | ANO1 block | 697 NFkB inh | Jurkat NFkB inh | aSyn 5UTR inh | ANO1 activ | 697 NFkB conf
C[C@@H](C(=O)Nc1nc2ccc(F)cc2s1)N1C(=O)C2CC=CCC2C1=O (some centres not stated) | i | i | i | i | i | i | nt
CCc1ccc(NC(=O)CSc2nc3ncc(Br)cc3[nH]2)cc1 | i | i | i | i | i | i | nt
CCSCCOC(=O)C1=C(C)NC2=C(C(=O)CCC2)C1c1coc2ccccc2c1=O (configuration not stated) | i | i | 35.9 | i | i | i | i
COc1ccc(-c2cc(-c3ccccc3)n[nH]2)c(O)c1 | i | i | i | i | i | i | nt
COc1ccc(CSc2nnnn2-c2ccccc2)cc1 | i | i | i | i | i | i | nt
Cc1cc(C)c(C)c(S(=O)(=O)N2CCC(C(=O)NCC(c3ccccc3)N(C)C)CC2)c1C (configuration not stated) | i | i | i | i | i | i | nt
CC(=O)N/C(=C/c1ccc(OS(=O)(=O)c2ccc(C)cc2)cc1)C(=O)Nc1ccc(C(=O)O)cc1 | i | i | i | i | i | i | nt
Cc1nc(Nc2ccc(C(=O)O)cc2)sc1-c1ccccc1 | i | i | i | i | i | i | i
CC(C)(C)NC(=O)/C=C/c1cccs1 | i | i | i | i | i | i | nt
O=C(NC(=S)Nc1ncc(Br)cc1Br)c1ccccc1 | i | i | i | i | i | i | nt
CCOC(=O)c1cccc(NC(=O)c2cccs2)c1 | i | i | i | i | i | i | nt
O=C(CCl)N1CCN(S(=O)(=O)c2ccc3c(c2)CCC3)CC1 | nt | nt | 37.5 | i | nt | i | 37.6
O=C(CSc1nnc(-c2ccccc2)n1Cc1ccccc1)N1CCCC1 | i | i | i | i | i | i | nt
O=C(COc1ccccc1[N+](=O)[O-])Nc1ccc(NC(=O)c2cc3ccccc3o2)cc1 | i | i | i | i | i | i | nt
CC1C/C(=C/c2ccco2)C(=O)/C(=C/c2ccco2)C1 (configuration not stated) | i | i | i | i | i | nt | nt
Cc1cnc(NC(=O)c2cc3c(s2)CCCC3)s1 | i | i | i | i | 65 | i | i
O=S(=O)(Nc1nc2ccccc2nc1-[n+]1cccc(N=C([O-])c2ccccc2Cl)c1)c1ccccc1 | i | i | i | i | i | nt | nt
CSc1cccc(N2CC(C(=O)Nc3ccccc3N3CCCC3)CC2=O)c1 (configuration not stated) | nt | i | i | i | i | i | nt
c1ccc2nc(-c3ccncc3)ccc2c1 | i | i | i | i | i | i | nt
COc1cc(/C=C2\SC(=O)NC2=O)ccc1Oc1ccc([N+](=O)[O-])cc1[N+](=O)[O-] | i | i | i | i | i | i | nt
Cc1cc(NC(=O)COC(=O)c2c(Cl)cccc2Cl)no1 | nt | nt | i | i | nt | i | i
CCc1ccc(NC(=O)c2ccc(F)c(S(=O)(=O)N(CC)c3ccccc3)c2)cc1 | i | i | i | i | i | i | nt
COC(=O)CCC(C)C1CCC2C3CCC4CC(O)CCC4(C)C3=CC(=O)C12C (configuration not stated) | nt | nt | nt | nt | nt | i | nt
CC(C)CCNC(=O)CCCOc1cc(=O)n(C)c2ccccc12 | i | i | 52.4 | i | i | i | 55.3
Cc1ccc(C(=O)OCC(=O)NC2CCCC2)cc1C | i | i | i | i | i | i | nt
